Our source for the composite z-score, composite Z-score and z-score values is PubChem BioAssay.

The target in one experiment is Albumin (Bos taurus) (UniProt P02769). Briefly: compounds binding labelled BSA control protein – biochemical, small-molecule microarray, Alexa647 label, 635/667 nm fluorescence, artefact control for SMM control protein annotation, profiling panel (AID 1118).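 Further: score merges 667 nm emission intensity and signal-to-noise per printed compound spot.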 The note with it: BSA-A647 binding, fluorescence 635 nm, higher = more signal.
Experiment [1] in a line: probe aXIP binding to arrayed compounds – biochemical, NeuroSMM set, 635/667 nm fluorescence, primary screen (AID 1119).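 Further: probe is the protein aXip251-270 applied at 1 µg/mL to compound-printed slides; binding of probe to printed compounds measured as 667 nm fluorescence plus signal to noise.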 The note with it: small-molecule microarray, higher = more signal, called active from +8 up or from −8 down.
Experiment [2] can be described thus: probe aNOTCH3 binding on compound microarray – biochemical, small-molecule microarray, 635/667 nm fluorescence, primary screen (AID 1120).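 Further: probe is a biotin-tagged antibody raised against NOTCH3 rather than NOTCH3 protein; score merges spot fluorescence near 667 nm with spot signal to noise.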 The note with it: higher = more signal.
A short description of experiment [3]: probe aNOTCH2 binding on compound microarray – biochemical, small-molecule microarray, 635/667 nm fluorescence, primary screen (AID 1121).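 Further: score merges feature fluorescence read at 667 nm with its signal to noise.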 The conditions noted are these: higher = more signal.
Experiment [4] concerns the target Carbonic anhydrase 2 (Homo sapiens) (UniProt P00918). Kind of experiment: compounds binding carbonic anhydrase 2 – biochemical, small-molecule microarray, Alexa647-labelled CAII, profiling panel (AID 1122). The note with it: CAII-A647 binding fluorescence, higher = more signal.
Experiment [5] can be described thus: COS7 lysate on small-molecule microarray, probe aHis, 635 nm (AID 1123).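 Further: z-score combines 667nm fluorescence intensity with signal-to-noise per printed compound spot.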 The note with it: COS7 cell lysate, fluorescence, higher = more signal.
Experiment [6] in a line: probe aLAP1 signal on lysate-treated microarray – cell lysate, small-molecule microarray, COS7 lysate, primary screen (AID 1124).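 Further: lysate comes from COS7 cells expressing LAP1 and is applied at 0.3 µg/mL; score merges spot fluorescence near 667 nm with signal-to-noise over triplicate slides.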 The note with it: probe aLAP1, fluorescence, higher = more signal.
A further experiment has as its system Sam68 (KHDRBS1). Briefly: compounds binding KHDRBS1 protein – biochemical, small-molecule microarray, 635 nm fluorescence, primary screen (AID 1125).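 Further: score merges 667 nm channel intensity with signal to noise over triplicate slides.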 The note with it: higher = more signal.
Experiment [7] concerns Chordin-like protein 2 (CHRDL2). Kind of experiment: compounds binding chordin-like 2 – biochemical, small-molecule microarray, 635 nm fluorescence, primary screen (AID 1126).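 Further: printed compound slides probed with Chrdl2 protein at 4 µg/mL for 1 h at 4 C; score merges 667 nm emission intensity with signal to noise over three replicate slides.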 The conditions noted are these: fluorescence 635 nm, higher = more signal.
Experiment [8] deals with Concanavalin-A (Canavalia ensiformis) (UniProt P02866). Briefly: compounds binding concanavalin A lectin – biochemical, small-molecule microarray, Alexa647 label, 635 nm, artefact control for SMM control protein annotation, primary screen (AID 1127).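 Further: z combines 667 nm emission intensity with signal-to-noise across three replicate slides.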 The conditions noted are these: ConA-A647 binding fluorescence, higher = more signal.
Experiment [9] is described as follows: compounds binding Alexa647 anti-His antibody – biochemical, small-molecule microarray, 635 nm fluorescence, artefact control for SMM control protein annotation, primary screen (AID 1128).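 Further: score merges feature fluorescence with signal-to-noise for each printed compound spot.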 The note with it: higher = more signal.
Experiment [10] concerns Human papillomavirus type 1a E7 protein (residues 1-88). Briefly: HPV1a E7 small-molecule binders, primary screen, biochemical, small-molecule microarray, residues 1-88, 635 nm (AID 1129). The conditions noted are these: small-molecule microarray binding, fluorescence 635 nm; higher = more signal.
The target in experiment [11] is Focal adhesion kinase 1 (Homo sapiens) (UniProt Q05397). Kind of experiment: PTK2 protein binding on printed compound slides – biochemical, small-molecule microarray, 635/667 nm fluorescence, BSA, DTT, primary screen (AID 1130).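 Further: composite of spot emission at 667 nm and signal to noise over triplicate slides.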 The note with it: 635 nm fluorescence, higher = more signal.
Experiment [12] deals with Fibrinogen (Alexa647-labelled). Briefly: Alexa647-fibrinogen binding to printed small molecules – biochemical, small-molecule microarray, 635/667 nm fluorescence, artefact control for SMM control-protein annotation, profiling panel (AID 1131).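 Further: z-score merges 667 nm fluorescence with per-spot signal-to-noise over triplicate slides.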 The conditions noted are these: fibrinogen-A647 binding fluorescence, higher = more signal.
Experiment [13] has as its target Follistatin (Homo sapiens) (UniProt P19883). Briefly: FST protein binding to printed compounds – biochemical, small-molecule microarray, 635/667 nm fluorescence, primary screen (AID 1132). The conditions noted are these: 635 nm fluorescence, higher = more signal.
Experiment [14] deals with Fibroblast growth factor 2 (Homo sapiens) (UniProt P09038). Kind of experiment: basic fibroblast growth factor binding to printed compounds – biochemical, small-molecule microarray, 635/667 nm fluorescence, primary screen (AID 1133). The note with it: FGF2, fluorescence 635/667, higher = more signal.
Experiment [15] is described as follows: JC-1 mitochondrial potential readout, lung cancer cells – cell-based, A549, JC-1 fluorescence, basal, 24 h, 100 nL, profiling panel (AID 1138).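 Further: A549 lung adenocarcinoma cells under basal conditions with no added stimulus; test concentration not given here.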 The conditions noted are these: higher = more signal.
Another experiment has as its system Lefty1. Briefly: Lefty1 protein binding to printed compounds – biochemical, small-molecule microarray, 635/667 nm fluorescence, primary screen (AID 1139). The conditions noted are these: fluorescence 635/667, higher = more signal.
In experiment [16] the test system is wheat germ agglutinin (Triticum aestivum), Alexa647-labelled. Kind of experiment: Alexa647-WGA lectin binding to printed small molecules – biochemical, small-molecule microarray, 635/667 nm fluorescence, artefact control for SMM control-protein annotation, profiling panel (AID 1140).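 Further: score merges 667 nm feature emission with signal to noise over triplicate slides.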 The note with it: WGA-A647 binding, 635 nm fluorescence, higher = more signal.

Experiment [17] deals with Luciferin 4-monooxygenase (Photinus pyralis) (UniProt P08659). Kind of experiment: inhibition of purified Photinus pyralis luciferase – biochemical, luminescence, purified enzyme, 2006 set, primary screen (AID 1141).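 Further: cell-free assay with purified firefly luciferase at 100 ng per well in PBS; test concentration not given here.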 The note with it: purified firefly luciferase, SteadyGlo luminescence, 30 min; higher = more signal, called active from +8 up or from −8 down.

The source made the active and inactive calls.

Chain of Follistatin (Homo sapiens) (P19883 whole entry, looked up): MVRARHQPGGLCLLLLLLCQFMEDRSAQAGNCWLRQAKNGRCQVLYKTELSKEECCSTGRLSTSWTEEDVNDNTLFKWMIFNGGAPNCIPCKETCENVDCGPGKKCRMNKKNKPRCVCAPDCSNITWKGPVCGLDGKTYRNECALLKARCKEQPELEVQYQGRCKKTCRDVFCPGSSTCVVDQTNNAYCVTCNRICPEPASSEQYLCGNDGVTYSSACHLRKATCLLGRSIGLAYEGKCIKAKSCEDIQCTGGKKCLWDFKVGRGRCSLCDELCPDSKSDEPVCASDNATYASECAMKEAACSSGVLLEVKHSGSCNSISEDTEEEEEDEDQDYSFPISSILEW
Chain of Concanavalin-A (Canavalia ensiformis) (P02866 whole entry, looked up): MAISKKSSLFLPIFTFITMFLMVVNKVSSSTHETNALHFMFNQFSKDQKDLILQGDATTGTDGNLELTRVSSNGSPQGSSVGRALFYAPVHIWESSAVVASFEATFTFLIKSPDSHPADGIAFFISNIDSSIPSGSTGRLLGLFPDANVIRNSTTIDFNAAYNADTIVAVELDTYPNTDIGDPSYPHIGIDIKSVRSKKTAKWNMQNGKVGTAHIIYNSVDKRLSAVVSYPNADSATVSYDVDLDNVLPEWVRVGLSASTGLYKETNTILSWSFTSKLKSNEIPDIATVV
Chain of Fibroblast growth factor 2 (Homo sapiens) (P09038 whole entry, looked up): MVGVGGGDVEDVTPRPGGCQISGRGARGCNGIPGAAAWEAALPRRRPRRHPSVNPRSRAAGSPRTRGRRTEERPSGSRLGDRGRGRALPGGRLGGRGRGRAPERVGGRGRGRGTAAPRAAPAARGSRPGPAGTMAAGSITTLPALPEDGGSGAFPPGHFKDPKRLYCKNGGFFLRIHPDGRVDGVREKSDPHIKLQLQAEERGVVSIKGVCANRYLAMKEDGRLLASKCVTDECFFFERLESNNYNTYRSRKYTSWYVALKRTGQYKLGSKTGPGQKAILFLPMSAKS
Chain of Albumin (Bos taurus) (P02769 whole entry, looked up): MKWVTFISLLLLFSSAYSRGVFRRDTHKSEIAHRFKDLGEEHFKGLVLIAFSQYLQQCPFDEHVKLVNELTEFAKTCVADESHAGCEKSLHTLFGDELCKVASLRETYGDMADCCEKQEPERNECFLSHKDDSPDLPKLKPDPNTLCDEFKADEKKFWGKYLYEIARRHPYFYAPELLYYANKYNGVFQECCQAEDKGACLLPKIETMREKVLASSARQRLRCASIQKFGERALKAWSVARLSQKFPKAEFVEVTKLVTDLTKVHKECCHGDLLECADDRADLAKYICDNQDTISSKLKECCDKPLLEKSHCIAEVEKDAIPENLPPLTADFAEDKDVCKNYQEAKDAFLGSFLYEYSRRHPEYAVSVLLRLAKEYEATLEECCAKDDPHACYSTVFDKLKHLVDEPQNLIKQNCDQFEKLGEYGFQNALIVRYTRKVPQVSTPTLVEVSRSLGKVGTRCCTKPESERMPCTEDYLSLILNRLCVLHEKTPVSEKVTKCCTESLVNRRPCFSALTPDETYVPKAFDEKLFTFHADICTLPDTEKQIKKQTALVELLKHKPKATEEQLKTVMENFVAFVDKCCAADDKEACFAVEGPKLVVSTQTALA
Chain of Luciferin 4-monooxygenase (Photinus pyralis) (P08659 whole entry, looked up): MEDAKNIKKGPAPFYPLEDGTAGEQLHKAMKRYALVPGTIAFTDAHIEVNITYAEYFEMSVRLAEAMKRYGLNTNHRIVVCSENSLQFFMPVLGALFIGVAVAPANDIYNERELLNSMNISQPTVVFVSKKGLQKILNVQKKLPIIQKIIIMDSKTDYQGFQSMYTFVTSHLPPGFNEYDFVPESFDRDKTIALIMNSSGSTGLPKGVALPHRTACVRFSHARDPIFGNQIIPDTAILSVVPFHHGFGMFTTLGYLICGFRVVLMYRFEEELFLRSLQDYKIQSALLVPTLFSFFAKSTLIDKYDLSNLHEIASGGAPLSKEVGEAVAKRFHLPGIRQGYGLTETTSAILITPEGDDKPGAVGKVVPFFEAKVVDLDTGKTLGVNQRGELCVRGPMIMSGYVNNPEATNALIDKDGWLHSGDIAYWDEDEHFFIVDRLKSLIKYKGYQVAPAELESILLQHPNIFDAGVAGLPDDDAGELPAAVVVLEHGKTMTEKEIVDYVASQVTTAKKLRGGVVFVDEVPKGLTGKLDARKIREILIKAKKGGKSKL
Chain of Focal adhesion kinase 1 (Homo sapiens) (Q05397 whole entry, looked up): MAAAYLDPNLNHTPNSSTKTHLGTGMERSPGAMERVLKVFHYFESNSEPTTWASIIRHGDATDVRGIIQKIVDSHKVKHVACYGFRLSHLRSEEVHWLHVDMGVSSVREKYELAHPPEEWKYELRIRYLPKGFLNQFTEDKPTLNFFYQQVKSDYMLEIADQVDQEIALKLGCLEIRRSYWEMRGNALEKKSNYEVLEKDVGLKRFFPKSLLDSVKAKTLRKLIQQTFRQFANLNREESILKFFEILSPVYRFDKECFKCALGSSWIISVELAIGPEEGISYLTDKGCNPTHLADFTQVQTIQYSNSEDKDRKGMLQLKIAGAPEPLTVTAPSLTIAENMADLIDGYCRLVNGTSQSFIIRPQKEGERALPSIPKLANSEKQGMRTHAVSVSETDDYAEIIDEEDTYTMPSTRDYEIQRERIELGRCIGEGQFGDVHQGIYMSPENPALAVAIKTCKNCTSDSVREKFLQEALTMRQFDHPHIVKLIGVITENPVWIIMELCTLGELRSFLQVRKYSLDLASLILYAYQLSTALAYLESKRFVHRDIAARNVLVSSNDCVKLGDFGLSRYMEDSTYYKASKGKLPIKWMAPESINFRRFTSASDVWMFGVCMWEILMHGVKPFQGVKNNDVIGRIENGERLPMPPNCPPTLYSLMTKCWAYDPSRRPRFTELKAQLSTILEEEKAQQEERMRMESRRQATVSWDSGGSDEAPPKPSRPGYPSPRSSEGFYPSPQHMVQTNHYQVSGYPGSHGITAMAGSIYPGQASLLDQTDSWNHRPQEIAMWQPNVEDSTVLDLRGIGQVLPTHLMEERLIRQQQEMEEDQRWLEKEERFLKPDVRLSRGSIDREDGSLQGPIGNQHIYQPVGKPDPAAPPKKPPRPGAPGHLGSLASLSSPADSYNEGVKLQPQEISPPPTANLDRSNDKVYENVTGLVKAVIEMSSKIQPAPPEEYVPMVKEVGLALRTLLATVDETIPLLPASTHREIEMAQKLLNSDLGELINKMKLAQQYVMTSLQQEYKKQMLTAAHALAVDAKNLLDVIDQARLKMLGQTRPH

Turning to `COCCOC(=O)N1C(=O)[C@@]2(c3cc(C#CCC(C(=O)OC)C(=O)OC)ccc31)[C@H](C(=O)NC[C@H](O)c1ccccc1)[C@H]1C(=O)O[C@H](c3ccccc3)[C@H](c3ccccc3)N1[C@@H]2c1ccc(O)cc1`, the composite z-score is 0.661 with Albumin (Bos taurus); -0.0014 in [2]; -0.0974 in [3]; 0.614 in [4]; 1.67 in experiment [5]; 0.243 in [6]. Further, the composite z-score in the experiment on Sam68 (KHDRBS1) is 0.378; in [7] it was -0.769; in [8], 0.708; in experiment [9] it was 2.58; in [10], 1.17; in [11] it was 0.983. For the same molecule, the composite z-score in experiment [12] is -0.6; in experiment [13] it was 0.22; in experiment [14], 0.501; in the experiment on Lefty1, 0.464; in experiment [16], 1.02. For the same molecule, the composite Z-score in experiment [1] is -0.0756 (inactive). Besides, the z-score was -0.464 in experiment [15] and -0.296 (inactive) in [17].
For `CN(C)CCCCNC(=O)[C@H]1C[C@H]2C(=O)N[C@@H](CCCC[N+](C)(C)C)C(=O)N2[C@H]1c1ccc(O)cc1`, the composite z-score with Albumin (Bos taurus) is -0.165; in [2] it was -0.208; in experiment [3], 0.2; in experiment [4], 0.716; in experiment [5], -0.287; in experiment [6] it was 0.106. The composite z-score with Sam68 (KHDRBS1) was -0.863; in [7] it was -0.187; in [8], 0.343; in experiment [9], 1.12; in experiment [10] it was -0.454; in experiment [11], -0.294. The composite z-score in experiment [12] was -1.24; in [13], 0.525; in experiment [14] it was 0.0954; in the experiment with Lefty1, 0.306; in experiment [16], 0.0976. In addition, the composite Z-score in experiment [1] is 0.261 (inactive). The values for the z-score in [15] and in experiment [17] were -0.247 and 0.0252 (inactive), respectively.
For `COCCOC(=O)N1C(=O)[C@@]2(c3cc(C#CCC(C(=O)OC)C(=O)OC)ccc31)[C@H](C(=O)NC[C@H](O)c1ccccc1)[C@H]1C(=O)O[C@H](c3ccccc3)[C@H](c3ccccc3)N1[C@@H]2c1ccc(OCCO)cc1`, the composite z-score was 0.45 with Albumin (Bos taurus); 0.0899 in experiment [2]; -0.099 in [3]; 0.521 in experiment [4]; 1.66 in [5]; 0.257 in [6]. Moreover, the composite z-score in the experiment on Sam68 (KHDRBS1) amounted to 1.3; in experiment [7], 1.13; in experiment [8], 1.14; in [9], 1.02; in experiment [10] it was 1.19; in experiment [11] it was 0.427. The composite z-score turned out to be 0.891 in experiment [12]; 1.4 in [13]; 1.58 in experiment [14]; 1.32 in the experiment with Lefty1; 0.309 in experiment [16]. The composite Z-score in experiment [1] is 1.02 (inactive). Moreover, the z-score in experiment [15] is -1.58; in experiment [17], -0.997 (inactive).
With `CCCC=C(CCC)[C@@H](NS(=O)(=O)c1cccc2cccnc12)c1ccc(-c2ccccc2)cc1`, the composite z-score with Albumin (Bos taurus) was 0.723; in experiment [2] it was 0.438; in experiment [3], -0.0581; in [4], 0.666; in experiment [5] it was 2.88; in experiment [6], 0.0607. The composite z-score in the experiment on Sam68 (KHDRBS1) was 1.31; in experiment [7], -0.677; in experiment [8], 1.14; in [9], 0.187; in experiment [10], 1.19; in experiment [11], 0.638. The composite z-score in experiment [12] was 0.98; in experiment [13], 0.964; in experiment [14], 0.512; in the experiment with Lefty1 it was 1.11; in experiment [16], 0.745. The composite Z-score in experiment [1] is 0.339 (inactive). The z-score is 1.03 in [15] and 2.06 (inactive) in experiment [17].
As for `CN1C(=O)C2C(C1=O)C1C=C(CCCO)C2C(C2CC2)N1Cc1cc2c(cc1Br)OCO2` (stereo not given), the composite z-score was 0.984 in the experiment with Albumin (Bos taurus); 0.201 in [2]; -0.0097 in experiment [3]; 0.756 in [4]; 2.63 in experiment [5]; 1.25 in experiment [6]. Besides, the composite z-score with Sam68 (KHDRBS1) was 1.18; in experiment [7] it was 0.0995; in experiment [8] it was 0.738; in experiment [9] it was 2.92; in [10] it was 0.788; in experiment [11] it was 0.481. Further, the composite z-score is 0.919 in [12]; 0.4 in experiment [13]; 0.0867 in experiment [14]; 0.317 with Lefty1; 0.555 in [16]. Moreover, the composite Z-score in experiment [1] was 1.32 (inactive). Besides, the results for the z-score in [15] and in experiment [17] were -0.401 and -0.0255 (inactive), respectively.
